Laboratory results published in paper PMC7862700, “An all-to-all approach to the identification of sequence-specific readers for epigenetic DNA modifications on cytosine”.

What was measured:
Assay in all cases: DAPPL (digital affinity profiling via proximity ligation, sequencing); 10 mM Tris-HCl pH 7.5, 50 mM NaCl, 1 mM DTT, 4% glycerol, room temperature, 30 min; GST-TFs on glutathione beads, 16-mer random dsDNA library, 0.1% formaldehyde crosslink after washing; high values mean tight binding
FLI1 = biological target: T1, FLI1 (Homo sapiens, UniProt Q01543 1-452); settings: protein: recombinant; tags: N-terminal GST; dsDNA, one strand shown
T1 sequence: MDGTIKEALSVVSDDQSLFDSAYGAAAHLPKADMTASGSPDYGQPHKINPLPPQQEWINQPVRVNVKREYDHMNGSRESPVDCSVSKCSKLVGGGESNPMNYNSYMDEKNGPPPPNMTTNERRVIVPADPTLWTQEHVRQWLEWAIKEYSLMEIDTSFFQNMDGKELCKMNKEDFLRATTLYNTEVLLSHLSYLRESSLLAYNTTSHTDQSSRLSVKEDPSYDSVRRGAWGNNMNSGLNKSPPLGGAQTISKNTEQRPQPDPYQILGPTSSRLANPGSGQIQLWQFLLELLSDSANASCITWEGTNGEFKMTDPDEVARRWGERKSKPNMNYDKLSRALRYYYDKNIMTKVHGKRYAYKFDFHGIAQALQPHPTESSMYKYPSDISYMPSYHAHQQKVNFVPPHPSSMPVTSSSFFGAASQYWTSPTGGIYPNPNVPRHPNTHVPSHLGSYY
Procedure, shortened: (§1)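 Pools were built from human transcription factors expressed in yeast as GST fusions, captured on glutathione beads and DNA-barcoded, along with a tag-only sample. Incubation with 200 nmole of a 16-mer random double-stranded DNA library lasted 30 min at room temperature in Tris/NaCl/DTT/glycerol buffer, and was followed by washing, 0.1% formaldehyde crosslinking, proximity ligation, PCR amplification and Illumina NextSeq500 sequencing. Binding signal is the quotient of each hexamer's read frequency for a factor and its frequency for the tag-only sample.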

ELK1 = biological target: T2, ELK1 (Homo sapiens, UniProt P19419 1-428); settings: protein: recombinant; tags: N-terminal GST; dsDNA, one strand shown
T2 sequence: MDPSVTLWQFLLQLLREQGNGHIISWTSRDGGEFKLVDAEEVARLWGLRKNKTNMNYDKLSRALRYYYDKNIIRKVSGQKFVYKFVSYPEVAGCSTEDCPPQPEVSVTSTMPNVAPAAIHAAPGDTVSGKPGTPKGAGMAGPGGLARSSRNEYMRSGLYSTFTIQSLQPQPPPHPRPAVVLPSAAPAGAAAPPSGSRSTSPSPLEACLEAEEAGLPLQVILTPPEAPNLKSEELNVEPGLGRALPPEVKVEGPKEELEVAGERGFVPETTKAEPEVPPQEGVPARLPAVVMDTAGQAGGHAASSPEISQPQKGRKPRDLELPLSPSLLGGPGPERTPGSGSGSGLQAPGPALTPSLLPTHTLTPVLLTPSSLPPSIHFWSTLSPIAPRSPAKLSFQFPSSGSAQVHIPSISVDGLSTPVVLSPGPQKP
Procedure, shortened: as §1

GABPA = biological target: T3, GABPA (Homo sapiens, UniProt Q06546 1-454); settings: protein: recombinant; tags: N-terminal GST; dsDNA, one strand shown
T3 sequence: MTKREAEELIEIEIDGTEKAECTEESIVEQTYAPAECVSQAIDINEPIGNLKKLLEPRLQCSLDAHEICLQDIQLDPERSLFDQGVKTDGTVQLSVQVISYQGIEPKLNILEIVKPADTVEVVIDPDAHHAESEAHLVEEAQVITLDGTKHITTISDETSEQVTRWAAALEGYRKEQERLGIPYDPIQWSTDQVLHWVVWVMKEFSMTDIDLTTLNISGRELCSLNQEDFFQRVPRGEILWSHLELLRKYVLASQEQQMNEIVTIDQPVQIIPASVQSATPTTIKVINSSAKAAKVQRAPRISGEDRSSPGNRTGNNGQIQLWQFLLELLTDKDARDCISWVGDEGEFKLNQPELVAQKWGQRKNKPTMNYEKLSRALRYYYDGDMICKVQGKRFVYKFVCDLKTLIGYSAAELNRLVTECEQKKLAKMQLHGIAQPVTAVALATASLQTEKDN
Procedure, shortened: as §1

ERG = biological target: T4, ERG (Homo sapiens, UniProt P11308 1-479); settings: protein: recombinant; tags: N-terminal GST; dsDNA, one strand shown
T4 sequence: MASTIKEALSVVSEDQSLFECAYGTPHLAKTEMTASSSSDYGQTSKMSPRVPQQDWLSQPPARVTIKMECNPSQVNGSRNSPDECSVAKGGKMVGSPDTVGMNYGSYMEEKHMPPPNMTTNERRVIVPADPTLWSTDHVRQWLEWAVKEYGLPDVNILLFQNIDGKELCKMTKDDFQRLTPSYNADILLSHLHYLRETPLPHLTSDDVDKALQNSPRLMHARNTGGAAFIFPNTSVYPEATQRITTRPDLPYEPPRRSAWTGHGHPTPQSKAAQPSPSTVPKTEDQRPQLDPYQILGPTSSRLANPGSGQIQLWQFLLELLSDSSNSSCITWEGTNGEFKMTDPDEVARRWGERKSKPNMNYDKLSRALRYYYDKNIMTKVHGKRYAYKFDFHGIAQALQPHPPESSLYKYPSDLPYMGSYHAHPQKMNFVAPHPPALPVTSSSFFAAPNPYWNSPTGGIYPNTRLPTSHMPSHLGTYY
Procedure, shortened: as §1

ELF1 = ELF1 (Homo sapiens, UniProt P32519 1-619); settings: protein: recombinant; tags: N-terminal GST; dsDNA, one strand shown
Procedure, shortened: as §1

EHF = biological target: T5, EHF (Homo sapiens, UniProt Q9NZC4 1-300); settings: protein: recombinant; tags: N-terminal GST; dsDNA, one strand shown
T5 sequence: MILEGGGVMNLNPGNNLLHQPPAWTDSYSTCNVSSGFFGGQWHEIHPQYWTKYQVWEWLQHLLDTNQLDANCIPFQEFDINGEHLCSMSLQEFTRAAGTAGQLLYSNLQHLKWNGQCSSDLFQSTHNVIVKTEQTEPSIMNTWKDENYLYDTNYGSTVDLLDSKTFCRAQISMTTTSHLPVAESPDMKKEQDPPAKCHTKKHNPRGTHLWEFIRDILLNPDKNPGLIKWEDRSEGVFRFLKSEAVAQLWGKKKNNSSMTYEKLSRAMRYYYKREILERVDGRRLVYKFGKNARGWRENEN
Procedure, shortened: as §1

SPI1 = SPI1 (Homo sapiens, UniProt P17947 1-270); settings: protein: recombinant; tags: N-terminal GST; dsDNA, one strand shown
Procedure, shortened: as §1

SPIB = SPIB (Homo sapiens, UniProt Q01892 1-262); settings: protein: recombinant; tags: N-terminal GST; dsDNA, one strand shown
Procedure, shortened: as §1

ELK3 = biological target: T6, ELK3 (Homo sapiens, UniProt P41970 1-407); settings: protein: recombinant; tags: N-terminal GST; dsDNA, one strand shown
T6 sequence: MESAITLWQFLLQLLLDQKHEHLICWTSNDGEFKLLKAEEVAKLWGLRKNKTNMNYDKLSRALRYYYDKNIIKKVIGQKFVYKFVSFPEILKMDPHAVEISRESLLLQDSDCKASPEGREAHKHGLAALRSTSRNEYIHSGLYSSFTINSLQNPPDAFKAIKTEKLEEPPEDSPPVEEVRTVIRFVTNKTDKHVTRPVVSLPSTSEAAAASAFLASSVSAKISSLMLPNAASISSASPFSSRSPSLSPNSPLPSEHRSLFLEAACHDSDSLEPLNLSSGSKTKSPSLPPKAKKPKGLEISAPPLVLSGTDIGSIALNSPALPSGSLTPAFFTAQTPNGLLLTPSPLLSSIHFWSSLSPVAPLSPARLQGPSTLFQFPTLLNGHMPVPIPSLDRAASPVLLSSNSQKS
Procedure, shortened: as §1

FEV = biological target: T7, FEV (Homo sapiens, UniProt Q99581 1-238); settings: protein: recombinant; tags: N-terminal GST; dsDNA, one strand shown
T7 sequence: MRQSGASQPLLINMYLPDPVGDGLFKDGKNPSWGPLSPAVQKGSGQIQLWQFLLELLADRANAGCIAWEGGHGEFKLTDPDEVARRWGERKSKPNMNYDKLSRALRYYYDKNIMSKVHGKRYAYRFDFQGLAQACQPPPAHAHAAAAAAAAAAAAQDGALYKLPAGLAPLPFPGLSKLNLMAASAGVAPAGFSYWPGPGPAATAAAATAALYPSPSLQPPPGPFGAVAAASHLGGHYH
Procedure, shortened: as §1

ETV5 = ETV5 (Homo sapiens, UniProt P41161 1-510); settings: protein: recombinant; tags: N-terminal GST; dsDNA, one strand shown
Procedure, shortened: as §1

HSF1 = HSF1 (Homo sapiens, UniProt Q00613 1-529); settings: protein: recombinant; tags: N-terminal GST; chain copies: 3; dsDNA, one strand shown
Procedure, shortened: as §1

SPIC = biological target: T8, SPIC (Homo sapiens, UniProt Q8N5J4 1-248); settings: protein: recombinant; tags: N-terminal GST; dsDNA, one strand shown
T8 sequence: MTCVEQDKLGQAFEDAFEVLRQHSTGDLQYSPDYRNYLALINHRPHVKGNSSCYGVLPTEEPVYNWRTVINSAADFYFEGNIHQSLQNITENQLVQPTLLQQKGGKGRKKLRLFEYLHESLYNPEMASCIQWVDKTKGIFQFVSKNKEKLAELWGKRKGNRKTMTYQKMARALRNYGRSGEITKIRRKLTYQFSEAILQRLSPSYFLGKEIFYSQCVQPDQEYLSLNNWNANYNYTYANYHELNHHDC
Procedure, shortened: as §1

ELF4 = ELF4 (Homo sapiens, UniProt Q99607 1-663); settings: protein: recombinant; tags: N-terminal GST; dsDNA, one strand shown
Procedure, shortened: as §1

ELK4 = biological target: T9, ELK4 (Homo sapiens, UniProt P28324-2 1-405); settings: protein: recombinant; tags: N-terminal GST; dsDNA, one strand shown
T9 sequence: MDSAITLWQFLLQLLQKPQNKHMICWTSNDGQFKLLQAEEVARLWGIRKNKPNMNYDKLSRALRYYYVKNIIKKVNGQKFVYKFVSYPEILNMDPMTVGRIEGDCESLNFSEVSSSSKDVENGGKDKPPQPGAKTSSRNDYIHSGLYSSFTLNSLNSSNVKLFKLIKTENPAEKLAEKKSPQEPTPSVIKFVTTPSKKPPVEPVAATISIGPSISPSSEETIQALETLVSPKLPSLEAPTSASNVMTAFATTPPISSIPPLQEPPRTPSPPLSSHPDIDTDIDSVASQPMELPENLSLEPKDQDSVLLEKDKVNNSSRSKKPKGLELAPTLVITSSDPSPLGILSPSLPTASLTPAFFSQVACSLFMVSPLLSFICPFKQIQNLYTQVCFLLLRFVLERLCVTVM
Procedure, shortened: as §1

ETV2 = biological target: T10, ETV2 (Homo sapiens, UniProt O00321 1-342); settings: protein: recombinant; tags: N-terminal GST; dsDNA, one strand shown
T10 sequence: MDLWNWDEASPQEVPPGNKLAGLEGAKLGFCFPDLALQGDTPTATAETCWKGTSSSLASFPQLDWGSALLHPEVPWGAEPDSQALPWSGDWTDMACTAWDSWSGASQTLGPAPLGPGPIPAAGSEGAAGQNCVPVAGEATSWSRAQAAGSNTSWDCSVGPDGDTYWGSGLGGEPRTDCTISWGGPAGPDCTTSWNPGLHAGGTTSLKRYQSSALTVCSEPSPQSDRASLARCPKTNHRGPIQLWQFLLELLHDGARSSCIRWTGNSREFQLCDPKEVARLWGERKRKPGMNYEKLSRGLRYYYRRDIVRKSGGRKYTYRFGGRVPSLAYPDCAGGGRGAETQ
Procedure, shortened: as §1

ELF3 = biological target: T11, ELF3 (Homo sapiens, UniProt P78545 1-371); settings: protein: recombinant; tags: N-terminal GST; dsDNA, one strand shown
T11 sequence: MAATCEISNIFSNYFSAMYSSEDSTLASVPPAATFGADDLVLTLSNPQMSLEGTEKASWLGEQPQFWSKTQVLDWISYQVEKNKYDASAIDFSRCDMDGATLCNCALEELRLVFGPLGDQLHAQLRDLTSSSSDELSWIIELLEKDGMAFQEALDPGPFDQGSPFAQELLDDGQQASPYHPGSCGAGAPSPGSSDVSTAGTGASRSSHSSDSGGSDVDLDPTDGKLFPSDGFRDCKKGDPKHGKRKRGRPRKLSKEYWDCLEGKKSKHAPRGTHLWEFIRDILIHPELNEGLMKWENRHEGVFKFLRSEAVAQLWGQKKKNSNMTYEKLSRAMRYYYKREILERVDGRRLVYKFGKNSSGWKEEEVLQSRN
Procedure, shortened: as §1

CRX = CRX (Homo sapiens, UniProt O43186 1-299); settings: protein: recombinant; tags: N-terminal GST; dsDNA, one strand shown
Procedure, shortened: as §1

ETV1 = ETV1 (Homo sapiens, UniProt P50549 1-477); settings: protein: recombinant; tags: N-terminal GST; dsDNA, one strand shown
Procedure, shortened: as §1

ETV1, sequence (P50549 whole entry): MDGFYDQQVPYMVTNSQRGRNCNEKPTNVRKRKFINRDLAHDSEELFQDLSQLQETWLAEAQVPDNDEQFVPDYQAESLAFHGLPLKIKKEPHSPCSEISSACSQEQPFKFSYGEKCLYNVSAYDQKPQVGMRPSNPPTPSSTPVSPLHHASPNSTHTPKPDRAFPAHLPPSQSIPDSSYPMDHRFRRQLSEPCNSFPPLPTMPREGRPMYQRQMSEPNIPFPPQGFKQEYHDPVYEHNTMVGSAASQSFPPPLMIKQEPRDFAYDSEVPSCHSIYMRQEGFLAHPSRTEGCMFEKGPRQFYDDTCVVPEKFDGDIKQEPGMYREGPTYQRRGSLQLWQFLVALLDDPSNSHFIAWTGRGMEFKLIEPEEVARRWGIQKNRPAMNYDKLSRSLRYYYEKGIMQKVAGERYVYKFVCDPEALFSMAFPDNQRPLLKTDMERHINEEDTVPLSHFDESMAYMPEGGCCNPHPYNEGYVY
ELF4, sequence (Q99607 whole entry): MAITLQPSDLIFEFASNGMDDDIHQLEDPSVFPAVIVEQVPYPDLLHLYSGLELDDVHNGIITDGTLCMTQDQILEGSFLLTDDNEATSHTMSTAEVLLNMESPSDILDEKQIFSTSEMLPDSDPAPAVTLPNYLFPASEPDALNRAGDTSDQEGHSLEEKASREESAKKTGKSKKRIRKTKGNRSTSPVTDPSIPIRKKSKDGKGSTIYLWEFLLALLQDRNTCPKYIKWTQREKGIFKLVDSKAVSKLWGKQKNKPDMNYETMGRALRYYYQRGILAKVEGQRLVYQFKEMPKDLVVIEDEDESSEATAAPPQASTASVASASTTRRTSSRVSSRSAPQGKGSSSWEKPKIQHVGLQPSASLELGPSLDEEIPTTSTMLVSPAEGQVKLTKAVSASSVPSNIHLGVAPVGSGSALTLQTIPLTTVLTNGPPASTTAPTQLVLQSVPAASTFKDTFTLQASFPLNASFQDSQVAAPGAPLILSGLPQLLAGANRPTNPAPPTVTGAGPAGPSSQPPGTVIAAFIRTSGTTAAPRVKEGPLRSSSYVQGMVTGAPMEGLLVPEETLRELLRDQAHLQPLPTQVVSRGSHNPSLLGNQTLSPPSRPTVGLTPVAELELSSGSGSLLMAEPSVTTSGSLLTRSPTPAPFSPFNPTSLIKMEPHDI
ETV5, sequence (P41161 whole entry): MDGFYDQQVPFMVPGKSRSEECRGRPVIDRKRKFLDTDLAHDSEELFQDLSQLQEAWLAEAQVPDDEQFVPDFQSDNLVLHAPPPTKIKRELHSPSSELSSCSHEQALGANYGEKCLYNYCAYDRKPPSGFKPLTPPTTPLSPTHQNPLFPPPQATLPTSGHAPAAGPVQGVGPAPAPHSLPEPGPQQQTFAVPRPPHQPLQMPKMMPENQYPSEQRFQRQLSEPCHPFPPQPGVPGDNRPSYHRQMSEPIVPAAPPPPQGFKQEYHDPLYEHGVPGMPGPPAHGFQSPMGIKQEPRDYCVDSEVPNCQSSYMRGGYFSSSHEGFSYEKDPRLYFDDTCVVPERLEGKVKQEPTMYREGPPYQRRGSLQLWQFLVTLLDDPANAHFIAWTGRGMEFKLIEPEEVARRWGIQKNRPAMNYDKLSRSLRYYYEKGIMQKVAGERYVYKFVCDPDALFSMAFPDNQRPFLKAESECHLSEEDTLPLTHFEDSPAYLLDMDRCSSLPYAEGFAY
HSF1, sequence (Q00613 whole entry): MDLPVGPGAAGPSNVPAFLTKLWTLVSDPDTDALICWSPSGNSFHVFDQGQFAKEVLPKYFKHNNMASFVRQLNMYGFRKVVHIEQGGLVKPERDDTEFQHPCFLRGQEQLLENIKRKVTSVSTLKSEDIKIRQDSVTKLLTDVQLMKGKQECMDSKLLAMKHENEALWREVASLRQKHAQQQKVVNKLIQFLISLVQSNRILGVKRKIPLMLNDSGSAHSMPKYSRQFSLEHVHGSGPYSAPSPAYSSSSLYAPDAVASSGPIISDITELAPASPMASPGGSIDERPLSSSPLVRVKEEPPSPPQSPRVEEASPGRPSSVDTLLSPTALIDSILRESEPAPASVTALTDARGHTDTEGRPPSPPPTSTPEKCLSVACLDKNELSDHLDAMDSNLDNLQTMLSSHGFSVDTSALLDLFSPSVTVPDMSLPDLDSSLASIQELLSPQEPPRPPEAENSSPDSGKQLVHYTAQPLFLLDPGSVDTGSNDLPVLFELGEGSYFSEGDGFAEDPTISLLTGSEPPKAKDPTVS
ELF1, sequence (P32519 whole entry): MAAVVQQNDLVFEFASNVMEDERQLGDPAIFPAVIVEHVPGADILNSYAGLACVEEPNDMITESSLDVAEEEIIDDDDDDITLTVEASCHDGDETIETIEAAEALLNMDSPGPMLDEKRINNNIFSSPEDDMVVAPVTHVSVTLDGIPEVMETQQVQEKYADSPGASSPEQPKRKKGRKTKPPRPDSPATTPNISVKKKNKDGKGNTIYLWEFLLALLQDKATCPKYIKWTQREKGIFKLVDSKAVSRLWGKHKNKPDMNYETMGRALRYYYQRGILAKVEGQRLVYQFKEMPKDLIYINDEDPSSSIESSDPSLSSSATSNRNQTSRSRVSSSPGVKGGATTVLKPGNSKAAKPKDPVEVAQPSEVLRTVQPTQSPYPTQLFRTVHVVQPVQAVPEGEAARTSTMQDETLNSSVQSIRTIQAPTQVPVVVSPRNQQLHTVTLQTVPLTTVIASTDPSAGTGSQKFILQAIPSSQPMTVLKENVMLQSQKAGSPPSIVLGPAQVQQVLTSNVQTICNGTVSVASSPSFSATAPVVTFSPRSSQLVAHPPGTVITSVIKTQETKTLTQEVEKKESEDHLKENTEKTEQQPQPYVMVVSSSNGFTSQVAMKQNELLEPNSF
CRX, sequence (O43186 whole entry): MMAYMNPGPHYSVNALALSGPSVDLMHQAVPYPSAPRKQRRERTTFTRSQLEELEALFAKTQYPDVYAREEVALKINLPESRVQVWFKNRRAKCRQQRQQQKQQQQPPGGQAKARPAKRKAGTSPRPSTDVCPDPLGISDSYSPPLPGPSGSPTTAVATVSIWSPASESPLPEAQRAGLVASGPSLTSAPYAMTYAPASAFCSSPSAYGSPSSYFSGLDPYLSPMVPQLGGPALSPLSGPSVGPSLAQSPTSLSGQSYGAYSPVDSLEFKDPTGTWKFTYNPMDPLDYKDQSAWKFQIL
SPIB, sequence (Q01892 whole entry): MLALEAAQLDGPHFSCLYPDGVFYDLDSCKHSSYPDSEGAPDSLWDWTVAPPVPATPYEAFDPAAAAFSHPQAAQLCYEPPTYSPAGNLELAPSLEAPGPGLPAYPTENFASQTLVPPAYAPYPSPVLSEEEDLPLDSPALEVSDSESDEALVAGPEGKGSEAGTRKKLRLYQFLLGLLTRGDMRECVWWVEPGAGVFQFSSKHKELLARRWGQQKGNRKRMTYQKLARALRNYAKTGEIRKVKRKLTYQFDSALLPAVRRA

CGTCTA
binding signal (FLI1): 1.15 fold enrichment (6-mer frequency, TF over GST control) | binding signal (ELK1): 1.26 fold enrichment (6-mer frequency, TF over GST control) | binding signal (GABPA): 1.31 fold enrichment (6-mer frequency, TF over GST control) | binding signal (ERG): 1.37 fold enrichment (6-mer frequency, TF over GST control) | binding signal (ELF1): 1.31 fold enrichment (6-mer frequency, TF over GST control) | binding signal (EHF): 1.27 fold enrichment (6-mer frequency, TF over GST control) | binding signal (SPI1): 1.25 fold enrichment (6-mer frequency, TF over GST control) | binding signal (SPIB): 1.37 fold enrichment (6-mer frequency, TF over GST control) | binding signal (ELK3): 1.25 fold enrichment (6-mer frequency, TF over GST control) | binding signal (FEV): 1.24 fold enrichment (6-mer frequency, TF over GST control) | binding signal (ETV5): 1.31 fold enrichment (6-mer frequency, TF over GST control) | binding signal (HSF1): 1.52 fold enrichment (6-mer frequency, TF over GST control) | binding signal (SPIC): 1.16 fold enrichment (6-mer frequency, TF over GST control) | binding signal (ELF4): 1.4 fold enrichment (6-mer frequency, TF over GST control) | binding signal (ELK4): 1.34 fold enrichment (6-mer frequency, TF over GST control) | binding signal (ETV2): 1.29 fold enrichment (6-mer frequency, TF over GST control) | binding signal (ELF3): 1.29 fold enrichment (6-mer frequency, TF over GST control) | binding signal (CRX): 1.28 fold enrichment (6-mer frequency, TF over GST control) | binding signal (ETV1): 1.36 fold enrichment (6-mer frequency, TF over GST control)
